# Bioassay records (PubChem)
# TRb SRC2 PPI = qHTS for Inhibitors of the Interaction of Thyroid Hormone Receptor and Steroid Receptor Coregulator 2; AID 1469, 2008; Thyroid hormone receptor beta (Homo sapiens), P10828; actives 0.065% (n = 280,000); TRbeta-SRC2 peptide binding, fluorescence polarization; receptor liganded with 1 µM T3; Potency, µM (titrated, usually from 106 µM), actives largely listed as inhibitors; further: nearly all actives have a fitted effect of over 50% in size
# Target sequence (P10828 whole entry, looked up): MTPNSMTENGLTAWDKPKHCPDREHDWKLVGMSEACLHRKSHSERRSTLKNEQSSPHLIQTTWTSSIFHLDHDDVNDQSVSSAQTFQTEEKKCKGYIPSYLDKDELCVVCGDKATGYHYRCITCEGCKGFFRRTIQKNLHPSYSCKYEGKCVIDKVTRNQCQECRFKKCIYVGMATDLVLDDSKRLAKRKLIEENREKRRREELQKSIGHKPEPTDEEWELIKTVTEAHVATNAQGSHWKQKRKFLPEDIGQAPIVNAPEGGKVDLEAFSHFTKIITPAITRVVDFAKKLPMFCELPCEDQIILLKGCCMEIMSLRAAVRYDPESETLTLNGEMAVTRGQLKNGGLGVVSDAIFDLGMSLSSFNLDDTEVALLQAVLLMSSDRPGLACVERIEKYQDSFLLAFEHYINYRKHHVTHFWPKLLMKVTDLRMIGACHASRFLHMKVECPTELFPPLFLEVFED
#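 Quantitative HTS by FP: 0.6 uM TRb LBD, 20 nM labeled SRC2 20-mer, 1 uM T3, 5% DMSO; 5 hr ambient incubation; % activity per concentration and potencies from concentration series.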
# Tau ThT inhib = qHTS for Inhibitors of Tau Fibril Formation, Thioflavin T Binding; Microtubule-associated protein tau (Homo sapiens), P10636; recombinant tau K18 P301L, heparin-induced fibrillization, ThT fluorescence; actives 2.1% (n = 270,000); Potency, µM (top dose mostly 57.4 µM), most hits filed as inhibitors; AID 1460, 2008; further: nearly all actives have a fitted effect of over 55% in size
# Target sequence (P10636 561-689 P618L limits assumed): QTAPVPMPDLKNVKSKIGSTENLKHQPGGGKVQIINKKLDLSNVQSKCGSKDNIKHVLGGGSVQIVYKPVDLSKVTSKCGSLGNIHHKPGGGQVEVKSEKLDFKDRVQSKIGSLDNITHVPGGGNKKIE
#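 Recombinant human tau K18 fragment […] carrying P301L, 15 uM unlabeled plus 0.24 uM Alexa 594-labeled, was fibrillized with 20 uM heparin in 100 mM sodium acetate pH 7 for 6 hr at 37 C; 30 uM ThT fluorescence read after 1 hr.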
# Tau fibril FP = qHTS for Inhibitors of Tau Fibril Formation, Fluorescence Polarization; K18 P301L tau heparin fibrillization, Alexa594 FP, 6 h; Potency, µM (titrated, usually from 57.7 µM), usual class: inhibitors; actives 0.39% (n = 280,000); AID 1468, 2008; further: nearly all actives have a fitted effect of over 55% in size
#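 Read-out: fluorescence polarization of Alexa 594-labeled tau (0.24 uM), 555 nm excitation, 632 nm emission. Mixtures held 15 uM unlabeled K18 P301L, compound and 20 uM heparin, pH 7 acetate buffer, incubated 6 hr at 37 C.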
# Tau fluor counter = Counterscreen qHTS for Inhibitors of Tau Fibril Formation, Fluorescence Polarization | tau K18 P301L Alexa594 fluorescence, heparin fibrillization | Potency, µM (doses to about 57.7 µM) | actives 0.93% (n = 280,000); further: nearly all actives have a fitted effect of over 55% in size
#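 Human tau K18 P301L (15 uM unlabeled, 0.24 uM Alexa 594-labeled) in 100 mM sodium acetate pH 7 with 20 uM heparin, 6 hr at 37 C. ThT 30 uM added, 1 hr ambient; Alexa 594 FP and total fluorescence read at 555/632 nm.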
# TexasRed fluor = Total Fluorescence Counterscreen for Inhibitors of the Interaction of Thyroid Hormone Receptor and Steroid Receptor Coregulator 2. TRb/SRC2 Texas Red total fluorescence interference. Potency, µM (highest dose often 106 µM). actives 0.29% (n = 280,000). AID 1479, 2009; active means well fitted curve in either direction with a large enough effect; inconclusive means small, poorly fitted or top-dose-only effect
#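 Human TRβ ligand-binding domain (0.6 uM) and Texas Red SRC2 peptide (20 nM) in Tris buffer with 1 uM T3 and 5% DMSO were incubated with pinned compound for 5 hr at ambient temperature. Total fluorescence was computed as S + 2P (555/632 nm).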
# Hits are given with their value; - = inactive; ? = inconclusive; . = no result shown; [ ] = remark or other dose. Shown are actives, neighbours in structure and some others; about 3.1% of the full set was active somewhere. Unless noted, the call rests on the fitted dose curve; in most records, active means well fitted curve in the direction sought with a large enough effect; inconclusive means small, poorly fitted or top-dose-only effect, or another doubt; inactive means no such curve, though single readings can be large; an effect the other way counts as inactive or inconclusive.
SMILES,TRb SRC2 PPI,Tau ThT inhib,Tau fibril FP,Tau fluor counter,TexasRed fluor
O=C(Nc1ccc(-c2csc(Nc3cccc(C(F)(F)F)c3)n2)cc1)c1cc([N+](=O)[O-])cc(C(F)(F)F)c1,-,?,-,3.5µM[quencher],-
O=P1(O)Oc2c(c(-c3ccccc3)cc3ccccc23)-c2c(-c3ccccc3)cc3ccccc3c2O1,-,-,-,-,-
CCCCCNC(=O)c1c[nH]c2ccc(S(=O)(=O)N3CCC(C)CC3)cc2c1=O,-,-,7.94µM,?,-
COC(=O)c1c(-c2cccs2)csc1NC(=O)COc1c(C)ccc(C)c1C,-,20µM,?,-,-
CN(C)c1ccc(NC2=C(Cl)C(=O)c3ccccc3C2=O)cc1,-,7.9µM,14µM,3.5µM[quencher],-
COc1cc2c(cc1OC)CN(c1ccc([N+](=O)[O-])cc1Cl)CC2,-,7.08µM,-,?,-
Cc1cccc(C(=O)Nc2ccc(N3CCC(CCN4CCOCC4)CC3)c(C(=O)O)c2)c1,-,-,-,-,-
OCC1=C[C@@H](O)[C@@H]2C=CO[C@@H](OC3O[C@H](CO)[C@@H](O)[C@H](O)[C@H]3O)[C@H]12 (stereo not given in full),-,.,.,.,-
Cc1ccc(/C=c2\sc3nc(-c4ccco4)nn3c2=O)o1,-,17.8µM,?,-,-
N#CC1(C#N)C(c2ccccc2)OC23CCCCC2C1(C#N)C(=N)O3 (stereo not given),45µM,-,-,-,?
COc1cc(-n2nc(C)c3c2OC(N)=C(C#N)C3c2ccccc2)c(Cl)c(Br)c1O (stereo not given),-,3.5µM,-,?,-
CCOc1cc2[nH]c(=O)n(Cc3ccc(C(=O)N4CCN(c5ccccc5)CC4)cc3)c(=O)c2cc1OCC,-,-,-,-,?
O=C(CN1c2ccccc2S(=O)(=O)c2ccccc21)Nc1ccccc1Cl,-,-,-,-,-
O=C(NCCc1ccccc1)c1cc(-c2ccccc2)nc2n[nH]c(-c3ccccc3)c12,-,-,?,-,-
CC1(C)O[C@H]2[C@@H](O1)[C@@H](C(=O)Nc1ccccc1O)O[C@@H]1OC(C)(C)O[C@@H]12,-,-,-,-,-
CC(C)c1c(O)ccc2c1CCC1[C@@](C)(CO)CCC[C@@]21C (stereo not given in full),-,?,-,?,-
O=C(NNc1ccccc1[N+](=O)[O-])Nc1ccc(Cl)c(Cl)c1,-,15.8µM,?,15.8µM[quencher],-
CN(C)c1ccc(/C=C/c2cc[n+](C)cc2)cc1,?,3.98µM,?,14.1µM[fluorescent],44.7µM[fluorescent]
O=C(Nc1ccc(O)cc1)/C(=C\c1ccncc1)NC(=O)c1ccccc1,-,-,-,-,-
COc1ccc(C)cc1NC(=O)c1cnc2ccc(C)cn2c1=O,-,-,-,-,-
COc1ccccc1NS(=O)(=O)c1cc(NC(=O)Nc2ccccc2)ccc1N1CCCCC1,-,-,22µM,?,-
COc1ccccc1N1CCN(c2ccc([N+](=O)[O-])cc2Cl)CC1,-,8.91µM,-,?,-
Cc1cnc(C(=O)Nc2ccc(N3CCN(C(=O)OC(C)(C)C)CC3)cc2)cn1,-,1.8µM,-,-,-
COc1ccc2[nH]cc(CCNC(=O)Nc3cccc(F)c3)c2c1,-,?,?,25.1µM[quencher],-
Cc1ccc(C(=O)c2oc3ccccc3c2NC(=O)C(C)Oc2ccccc2Cl)cc1 (stereo not given),-,-,?,-,-
SMILES,TRb SRC2 PPI,Tau ThT inhib,Tau fibril FP,Tau fluor counter,TexasRed fluor
O=[N+]([O-])C(CO)(CO)CO,-,.,.,.,-
Cc1[nH]c2ccccc2c1N=Nc1ccccc1F,-,13µM,?,13µM[quencher],-
CC1=NN(c2ccccc2)C(=O)/C1=C\c1cn(C)c2ccccc12,-,7.1µM,?,?,-
C=C(C(=O)c1ccccc1)C(C)C(=C)C(=O)c1ccccc1,-,28.2µM,-,-,-
Cc1oc(C)c2c(=O)ccc3c(c12)OC(N)=C(C#N)C3c1ccc(F)cc1 (stereo not given),-,25µM,?,?,-
COc1cccc(CNc2ccc(N3CCC(C)CC3)cc2)c1OC,-,18µM,?,?,-
CC1=C(C(=O)O)N2C(=O)C(NC(=O)C(N)c3ccccc3)C2SC1 (stereo not given),-,-,-,-,-
O=[N+]([O-])c1cccc(C2Nc3cccc4cccc(c34)N2)c1,-,?,-,?,-
O=C(Nc1ccc(Cl)c(Cl)c1)Nc1ccc(N2CCCC2)c(S(=O)(=O)Nc2ccccc2Cl)c1,-,?,-,4µM[quencher],-
CN(N=Nc1cccc([N+](=O)[O-])c1)c1cccc([N+](=O)[O-])c1,-,-,-,?,-
CN(C)c1ccc(/C=C/C(=O)c2cc(Cl)ccc2O)cc1,-,4µM,-,?,-
CC12CCC=CC1C(c1ccc3ccccc3c1C=Cc1ccccc1)N(Cc1ccccc1)C2=O (stereo not given),-,.,.,.,-
Cc1ccccc1NC(=O)CSCn1nnc2c(=O)[nH]c(Cc3ccc(F)cc3)nc21,-,-,-,-,-
COc1ccc(OC)c(NC(=O)Cc2coc3ccc(C(C)C)cc23)c1,-,?,-,?,?
CCCCCCCCCCCCCO,-,.,.,.,-
CCCCCCn1c(=O)[nH]c2nc3cc(N)ccc3nc2c1=O,-,28µM,?,?,-
CCCc1ccc(-c2c(C)sc(N)c2C#N)cc1,-,?,?,16µM[quencher],-
CCN(CC)c1ccc(/C=N/NC(=O)c2ccc(Br)o2)cc1,-,3.2µM,-,?,-
CC(C)Oc1ccc(C(=O)N2CCN(CCc3ccccn3)CC2)cc1,-,-,-,-,-
CC1=C(C)/C(=N\OS(=O)(=O)c2ccc(C)cc2)C=CC1=O,-,10µM,15.8µM,?,-
Cc1ccc(C)c(NC(=S)NCCSc2ccc(Cl)cc2)c1,-,-,-,-,-
Cc1cc(C)cc(-n2c(C)cc(C=C(C#N)C#N)c2C)c1,-,?,-,-,-
COc1ccc(N=C2O/C(=C/c3sc(=S)n(CC4CCCO4)c3O)N=C2C#N)cc1 (stereo not given),-,10µM,-,13µM[quencher],-
COc1ccc2c(n1)Sc1nc3ccccc3nc1N2,-,1µM,-,4µM[quencher],-
Cc1c(C)[n+](=O)c2c(n1[O-])C(Br)CCC2Br (stereo not given),-,?,-,-,-
